Assay outcomes as filed in PubChem BioAssay.
This is a sample that favours compounds with a hit; in the whole collection about 2.4% have one here.
D2 antagonist: antagonizes the human D2 dopamine receptor | inhibition, % at 10 µM | P14416 | 2% of 340,000 active | HEK293 TREx D2 cells, calcium flux, dopamine EC80; in the data active = inhibition above about 30%; inactive = below that, where a call was filed; note: 0% is about no effect
Target sequence (P14416 whole entry, looked up): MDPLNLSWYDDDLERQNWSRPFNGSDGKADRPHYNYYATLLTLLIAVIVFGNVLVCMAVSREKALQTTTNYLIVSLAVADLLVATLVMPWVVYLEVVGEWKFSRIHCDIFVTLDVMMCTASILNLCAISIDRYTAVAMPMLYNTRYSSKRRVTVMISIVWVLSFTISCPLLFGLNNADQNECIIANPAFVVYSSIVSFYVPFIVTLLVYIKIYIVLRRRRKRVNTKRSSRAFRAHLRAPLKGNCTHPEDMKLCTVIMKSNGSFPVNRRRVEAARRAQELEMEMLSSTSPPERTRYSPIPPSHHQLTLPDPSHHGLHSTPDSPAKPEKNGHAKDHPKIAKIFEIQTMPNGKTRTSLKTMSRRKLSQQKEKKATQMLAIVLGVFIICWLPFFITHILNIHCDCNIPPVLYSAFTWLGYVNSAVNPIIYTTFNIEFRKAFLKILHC
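Calcium mobilization kinetics were recorded at 1 s intervals in tetracycline-induced HEK293 T-REx D2 cells, first for 180 s after compound addition and then 180 s after EC80 dopamine.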
D2 ag-1: D2 dopamine receptor (human) agonism; 0.53% of 340,000 active; P14416; HEK293 T-REx D2 cells, calcium flux agonist mode; activation, % at 2 µM;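 active = activation over 3 SD above normal in the single-dose calcium agonist read, cut at about 30% in these data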; note: 0% is about no effect
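In this primary screen, compounds producing a positive calcium signal within 180 s of addition to tetracycline-induced, force-coupled HEK293 Trex D2 cells are flagged; cells are dye-loaded with a no-wash calcium kit beforehand.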
D2 PAM-1: human D2 receptor positive allosteric modulation. P14416. DiscoveRx D2 beta-arrestin cells, luminescence, 90 min; 100% = 57 uM dopamine signal. potentiation, % (test concentration not listed). 0.23% of 360,000 active; in the data active = potentiation above about 50%; inconclusive = mostly about 30% to 49%
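PathHunter beta-arrestin assay in DiscoveRx D2 cells. Compounds were added with an EC20 of dopamine (50 nM final) for 90 min at 37 deg C. Luminescence was read 1 h after detection reagent, with 57 uM dopamine as the EC100 control.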
D2 ag-2: activates the human D2 dopamine receptor; P14416; DiscoveRx PathHunter D2 beta-arrestin, luminescence, 90 min; 100% = 57 uM dopamine signal; activation, % (test concentration not listed); 0.084% of 360,000 active; in the data active = activation above about 40%; inconclusive = between about 15% and that limit
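Agonist mode: compounds alone added to overnight-plated D2 PathHunter cells for 90 min at 37 C, with 57 uM final dopamine (EC100) defining full response. Beta-arrestin recruitment detected by chemiluminescent reagent, read after 1 h at ambient temperature.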
D2 PAM-2: D2 dopamine receptor (human) potentiation; 0.34% of 340,000 active; HEK293 T-REx D2, calcium flux, EC20 dopamine potentiation; P14416; AID 485347; potentiation, % at 10 µM;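 active = potentiation over 3 SD above the plate norm, cut at about 30% in these data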; note: 0% is about no effect
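Primary screen. Calcium kinetics in induced HEK293 T-REx D2 cells: compound pre-addition 180 s, EC20 dopamine, 180 s more.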
D3 ag: D3 receptor agonism confirmed, beta-arrestin readout; shares compounds with D2 ag-1; DiscoveRx D3 beta-arrestin cells, luminescence, 90 min; Potency, µM (titrated, usually from 76.9 µM), for inactives: at the highest dose activation, hits mostly activators; 4% of 2,300 active;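 note: potency is the fitted concentration of half-maximal effect; 100% = dopamine control response; nearly all actives have a fitted effect of over 70% in size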
D2 ag-3: counter-screen for D3 agonists: human D2 dopamine receptor agonism; DiscoveRx PathHunter D2 beta-arrestin, luminescence, 90 min; response scale: percent relative to full dopamine signal; AID 720507; 5.9% of 2,300 active; Potency, µM (top dose mostly 76.9 µM), without a hit: top-dose activation, hits mostly activators; shares compounds with D2 ag-1; note: potency is the fitted concentration of half-maximal effect; % of control where 0% means no effect; nearly all actives have a fitted effect of over 70% in size
Starred values were filed as active, the others as inactive; ? = inconclusive; · = not tested or not shown. Unless noted, calls come from the whole dose curve; as a rule, active = well fitted activation curve with a large enough effect; inconclusive = small, poorly fitted or top-dose-only effect; inactive = flat fitted curve, though single readings scatter.

SMILES	D2 antagonist	D2 ag-1	D2 PAM-1	D2 ag-2	D2 PAM-2	D3 ag	D2 ag-3
S=C(Nc1ccccc1)N1CCN(c2ccccn2)CC1	16	45*	-2	-3	-14	-5%	4%
CCOc1ccc(/C=N/NC(=O)c2cc(-c3ccccc3)nc3ccccc23)cc1O	·	·	-9	-5	·	1%	7%
CS(=O)(=O)N1CCC(C(=O)N2CCN(c3cccc(Cl)c3)CC2)CC1	7	0	-4	3	·	·	·
O=C(NCc1nc2ccccc2[nH]1)C1=C[C@@H](C2CC2)C[C@@H](OCc2ccc(CO)cc2)O1	8	2	-40	1	2	·	·
Cc1cccc(NC(=O)CN2C(=O)CCc3ccccc32)c1C	·	0	·	·	2	·	·
CC(C)c1cnc2c(c1SCc1cccc(F)c1)c(=O)n(C)c(=O)n2C	·	0	·	·	-10	·	·
COc1cccc(CN2CCN(Cc3cc4ccccc4[nH]3)CC2CCO)c1 (configuration not stated)	12	31*	-20	-1	-18	-9%	-3%
Cc1nn(-c2ccc(C(=O)N3CCN(S(=O)(=O)c4ccccc4C(F)(F)F)CC3)cc2)c(C)c1Cl	56*	74*	3	?	-35	0.79µM*	32µM*
Nc1ccc(C(=O)N/N=C\c2ccc(OC(=O)c3ccccc3Cl)cc2)cc1	33*	1	-24	-2	11	3%	1%
CCS(=O)(=O)N1CCC(C(=O)NCCCN2CCC(Cc3ccccc3)CC2)CC1	5	1	-4	0	-10	·	·
O=C(c1ccc([N+](=O)[O-])cc1)N(Cc1ccco1)c1ccccn1	·	4	·	·	-8	·	·
COc1ccc(NC(=O)Cn2c3ncccc3c(=O)n2-c2ccc(C)c(C)c2)c(OC)c1	·	0	·	·	-2	·	·
CCSc1nc(CC)c2c(c1C#N)CCCC2	-2	56*	-5	-1	-19	-4%	9%
CNC(=S)N(CCc1c(C)[nH]c2ccc(OC)cc12)Cc1cccnc1	24	0	-2	0	0	-14%	-2%
Cc1cc(C)cc(NC(=O)C2CCN(c3nc4ccccc4nc3C(F)(F)F)CC2)c1	·	0	·	·	2	·	·
CCCCCCc1cc2cc(S(=O)(=O)c3ccc(F)c(Cl)c3)c(=O)oc2cc1O	8	34*	13	7	-7	28µM*	?
CCn1c(C(=O)NCc2cc(Br)ccc2OC)cc2oc3ccccc3c21	·	0	·	·	26	·	·
COc1cc(N)c(Cl)cc1C(=O)N[C@H]1CCN(CCCOc2ccc(F)cc2)C[C@H]1OC	-15	1	-24	-4	-13	·	·
Cc1cc(-c2ccc(C)c(S(=O)(=O)NCCC(C)N3CCCCCC3)c2)on1 (configuration not stated)	4	-1	-8	1	3	·	·
c1ccc(N2CCN(Cc3cn4cccnc4n3)CC2)cc1	49*	53*	-5	0	-24	1%	23%
COc1cc(/C=C/c2nc3cc(Cl)ccc3c(=O)n2-c2cccc(C(F)(F)F)c2)cc(OC)c1OC	·	0	·	·	12	·	·
COc1ccc(C(=O)Nc2cc(Cl)ccc2-n2cncn2)c(OC)c1OC	-12	2	0	2	-4	20%	6%
Cn1nccc1NC(=O)Nc1ccccc1	7	0	-7	4	13	·	·
CCCc1nnc(NC(=O)CCC(=O)N2CCN(CCOc3ccc(C)cc3)CC2)s1	-2	-2	3	0	11	·	·
CCCCN(C)C(=O)C1CCN(CCCc2ccccc2)CC1	18	6	-24	-1	-1	-5%	6%
SMILES	D2 antagonist	D2 ag-1	D2 PAM-1	D2 ag-2	D2 PAM-2	D3 ag	D2 ag-3
COC(=O)c1cc(NC(=O)CN2CCOCC2)cc(C(=O)OC)c1	-2	7	5	-4	-7	·	·
Cc1cccc(NC(=O)NCCN2CCN(c3ccccc3)CC2)c1C	57*	57*	-29	5	-26	12%	4%
COC(=O)c1c(NC(=O)CCCOc2ccccc2C)sc2c1CCC2	·	-2	·	·	3	·	·
CCc1ccc(CN(Cc2cn[nH]c2-c2ccc(OC)cc2)C(=O)Nc2cc(Cl)ccc2OC)cc1	·	-1	·	·	2	·	·
CC(=O)Nc1ccc(/C=N/NC(=O)CCN2CCN(c3ccccc3)CC2)cc1	51*	79*	3	9	-20	?	27%
Cc1ccc(CNC(=O)C(C)OC(=O)c2ccco2)cc1 (configuration not stated)	6	0	-2	-2	2	·	·
O=C(Cn1nnc(-c2ccc3c(c2)OCO3)n1)NCc1ccccc1	-4	1	-1	2	-3	·	·
CC(C(=O)Nc1cccc([N+](=O)[O-])c1)N1CCN(C/C=C/c2ccccc2)CC1 (configuration not stated)	47*	72*	-20	9	-30	26%	?
Cc1ccc(CN2C(=O)C3(c4ccccc42)N(c2cccc(F)c2)C(=O)CS3(=O)=O)cc1 (configuration not stated)	·	0	·	·	2	·	·
Cc1c(NC(=O)c2ccc(C(C)(C)C)cc2)cccc1[N+](=O)[O-]	-9	-1	14	4	-6	·	·
Cc1ccc(CSc2cn(CC(=O)N3CCCCCC3)c3ccccc23)cc1	·	0	·	·	3	·	·
COc1ccc2c(c1)OC[C@H]1[C@H]2N2C(=O)CN(C)C(=O)[C@@]2(C)[C@H]1c1ccccc1	-3	1	-5	0	11	-5%	-1%
COc1ccc(NC(=O)CN2CCN(c3ccccn3)CC2)cc1Cl	-12	66*	-5	9	-19	?	14%
OC(COc1ccc2c(c1)OCO2)CN1CCN(c2ccc(F)cc2)CC1 (configuration not stated)	76*	30	-6	1	-34	5%	-1%
C/C(=N\NC(=S)Nc1cccc(C)c1)c1ccco1	67*	70*	-10	6	-7	-1%	-5%
CN(c1ccc(C(=O)Nc2ccc3c(c2)OCO3)cc1)S(C)(=O)=O	0	0	-13	-4	-3	·	·
O=C(Cn1cc(S(=O)(=O)Cc2cccc(Cl)c2)c2ccccc21)Nc1ccccc1C(F)(F)F	·	0	·	·	3	·	·
CN(C)CCOCCOc1ccccc1-c1ccccc1	-16	1	-21	1	29	·	·
COC(=O)c1ccc2c(=O)n(CCCCCC(=O)N3CCN(c4cccc(C)c4C)CC3)c(=O)[nH]c2c1	·	7	·	·	3	·	·
